From PubChem BioAssay
Shown is part of a subset that was picked to be rich in hits.
Pf Dd2 growth: inhibitors of Plasmodium falciparum Dd2 growth; hit rate 4.3% among 120,000; Potency, µM (doses to about 28.9 µM), most hits filed as inhibitors; AID 1347417; P. falciparum Dd2 growth, SYBR Green, 72 h; active means well fitted inhibition curve with a large enough effect; further: nearly all actives have a fitted effect of over 65% in size
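Readout: SYBR Green fluorescence, 485 nm excitation, 535 nm emission, after ~16 h lysis at 37C. Before that, Dd2-infected red cells (2.5% hematocrit) grew 72 h with compound, 29 uM top final concentration.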
A number is an active result; n = inactive; [ ] = dose if it differs, or a comment.

SMILES	Pf Dd2 growth
O=C(N[C@@H]1CCC[C@@H]1C(=O)NC1CCCCCC1)c1ccncc1	n
CN(C)Cc1ccc(-c2cc(-c3ccc(=O)[nH]c3)c3cncn3c2)cc1	n
CC(C)N1C[C@@H]2OCC(=O)N(CC3CC3)[C@@H]2C1	n
Cn1cccc1CN1CCC2(CC1)COc1ccccc1C(=O)N2	5.6µM
COc1ccc(S(=O)(=O)N2C[C@@H]3C[C@H](C2)c2ccc(NC(=O)c4cnccn4)c(=O)n2C3)cc1	n
Cn1ccc2c(C(=O)NCCc3cnc[nH]3)nc(-c3ccc([S+](C)(=O)[O-])cc3)cc21	n
Cc1ccc(-n2ncc(C(=O)N3CCN(Cc4ccccc4)CC3)c2C2CCN(C(=O)OC(C)(C)C)CC2)c(C)c1	8.9µM
CN1CC2(CCCN(Cc3cc4ccccc4o3)C2)OC1=O (stereo not drawn)	n
O=C(Cc1ccccc1)NCc1nnc2n1C(C(=O)O)CC2 (stereo not drawn)	n
COc1ccc(-c2cc(N3CCCC(NC(=O)c4cc(C)ccc4C)C3)n[nH]2)cc1 (stereo not drawn)	n
Cc1ccc(Cl)cc1N1CCN(C(=O)C2CCN(S(=O)(=O)c3cccc4nonc34)CC2)CC1	6.3µM
CC1CCCCN1Cc1c(O)ccc2c(=O)c(-c3ccc(Cl)cc3)coc12 (stereo not drawn)	2.2µM
CCN(CC)Cc1cnc2c(C(=O)NCCc3c[nH]c4ccccc34)cnn2c1	8.91µM
Cc1nnc([C@@H]2CC(F)(F)CN2C(=O)c2ccco2)o1	n
COCCOC(=O)C1=C(C)N=C2SC=C(CC(=O)Nc3cccc(OC)c3)N2C1c1ccccc1 (stereo not drawn)	n
COc1ccc(CN2CC3(CCN(S(=O)(=O)c4c(C)noc4C)CC3)C2=O)cc1	n
CCOc1cc(CN2CCC(C(Cc3ccccc3F)N(C)C(=O)c3cccs3)CC2)ccc1O (stereo not drawn)	4µM
COc1cccc(N2CCN(C(=O)CN3CCSc4ccc(S(=O)(=O)N(C)C)cc43)CC2)c1	11µM
O=C(N1CCN(Cc2ccccc2)CC(O)C1)C1(N2CCCC2)CCCC1 (stereo not drawn)	4.47µM
O=C(NCc1ccc(F)cc1)[C@H]1CN2CCC1C[C@@H]2Cn1cc(CO)nn1 (stereo partly drawn)	n
Cc1ccc(OCC(=O)NCCC2CCN(C(=O)Nc3ccccc3C)CC2)cc1	n
CCN(C1CCOCC1)C1CN(C(=O)c2ccoc2)C1	n
COc1ccc(CN2CCc3nc(N4CCN(c5ccc(F)cc5)CC4)ncc3C2)c(OC)c1OC	11.2µM
COc1ccc(C)cc1NC(=O)Cn1ccn2nc(-c3ccc(F)cc3)c(CO)c2c1=O	n
Cc1ccc(CNC(=O)c2ccc3c(c2)N(C)C2CCCN2C3=O)cc1 (stereo not drawn)	n
SMILES	Pf Dd2 growth
CCN(CC)C(=O)Cn1c(=O)cc(C)c2c(C)nn(C)c21	n
CN1C(=O)C(CC(=O)Nc2cccnc2)=C2CCCCC21 (stereo not drawn)	n
CC(C)N1CCOC(CC(=O)NCc2cc(N3CCOCC3)ncn2)C1 (stereo not drawn)	n
Cc1cccc(CC(=O)N2CCN(Cc3ccc(=O)n(C)c3)CC2)c1	n
O=C1NCCOCCCN(C(=O)NCc2ccccc2)[C@H]2CCC[C@@H]12	n
COc1cc(O)ccc1CN1CCn2nnc(CCC(=O)N3CCCC3)c2C1	n
COc1ccc(-c2nnc3n2CCN(C(=O)c2ccccc2Cl)C3)cc1	n
Cc1c(C(=O)OCc2ccccc2)[nH]c2c1C(=O)CC(c1ccc(Cl)cc1)C2 (stereo not drawn)	n
O=C(O)Cc1cc(C2CCN(Cc3cn(-c4ccccc4)nn3)CC2)n[nH]1	n
CCCNC(=O)C(NC(=O)c1cccs1)C1CCN(C(=O)c2ccco2)CC1 (stereo not drawn)	n
Cn1c(CNC(=O)CCc2ccnc(N3CCCC3)c2)nc2ccccc21	n
COc1ccc(C(CC(=O)N2CCCC2)c2c[nH]c3ccccc23)cc1 (stereo not drawn)	n
COc1cc(Cl)ccc1OCc1nnc(C(=O)N2CCC[C@@H]2c2cccc(F)c2)n1-c1ccccc1	n
CC1C=CC(C)N1c1ncnc2c1CN(C1CCCNCC1)C(=O)CN2C (stereo not drawn)	n
CCOC(=O)C1=C(CN2CCN(c3cc(C)ccc3C)CC2)NC(=O)NC1c1ccc(Cl)cc1 (stereo not drawn)	10µM
CCN1C(=O)Cc2ccccc2C1C(=O)N(C)Cc1ccco1 (stereo not drawn)	n
Cc1cn2nc(C(=O)NCc3cccc(C(F)(F)F)c3)cc2c(=O)[nH]1	n
COCC(=O)N1CCCC(C(=O)NCc2ccc3nsnc3c2)C1 (stereo not drawn)	n
COc1cccc(NC(=O)Cn2c(=O)n(Cc3ccc(F)cc3)c(=O)c3sc4ccccc4c32)c1	n
Cc1ccc(Cl)cc1NC(=O)c1sc2nc(C)c(C)c(C)c2c1N	n
CC(=O)N1CCCC1c1nc2ccccc2n1Cc1cc(C)ccc1C (stereo not drawn)	n
Cc1noc(-c2cn(C3CCN(C(=O)c4ccccc4)C3)nn2)n1 (stereo not drawn)	n
COc1cccc(-c2noc(COC(=O)C3=CN(C)S(=O)(=O)N=C3C)n2)c1	n
O=C1CC(c2ccccc2)N(C(=O)NCc2ccccc2)CCCCCN1 (stereo not drawn)	n
CCOC(=O)C1=C(C)N=C2SC=C(CC(=O)NC(C)CC)N2C1c1cccc([N+](=O)[O-])c1 (stereo not drawn)	n
O=C(NCCCN1CCCc2ccccc21)c1cccnc1N1CC2CC(C1)[C@H]1CCCC(=O)N1C2 (stereo partly drawn)	n
O=C(NC1CCCCC1)c1ccc(CSc2nc3cccnc3n2Cc2cccc(F)c2)cc1	11.2µM
